Common to all, as to assay: MITOMI; MITOMI, 295 K (22 C); buffer, salt and pH not stated in the material; high values mean tight binding
What all share (details): protein: ivt; label: fluorescent; dsDNA, one strand shown

Assay [1] concerns the target T1, MarA RQR (Escherichia coli, UniProt P0ACH5 1-127, W40R).
T1 sequence: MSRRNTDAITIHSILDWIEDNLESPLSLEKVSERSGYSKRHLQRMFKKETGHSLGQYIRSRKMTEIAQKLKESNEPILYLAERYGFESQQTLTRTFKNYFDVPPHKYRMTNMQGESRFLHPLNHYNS
The essentials: (§1)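 MarA protein variants were made by in vitro transcription and translation with the RTS E. coli HY kit and fluorescently labelled by adding tRNA-lys-bodipy-fl. Each was tested by MITOMI against 64 synthesized variants of the mar binding site, with protein and DNA fluorescence read on Genepix at 295K. Association constants were measured by MITOMI, and each site's value is expressed relative to the highest-affinity site for that protein variant.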

Assay [2] concerns the target T2, MarA RTR (Escherichia coli, UniProt P0ACH5 1-127, W40R;Q43T).
T2 sequence: T1 sequence with Q43T
The essentials:
as §1

Assay [3] addresses T3, MarA SAR (Escherichia coli, UniProt P0ACH5 1-127, W40S;Q43A).
T3 sequence: T1 sequence with R40S, Q43A
The essentials: as §1

Assay [4] addresses T4, MarA TRR (Escherichia coli, UniProt P0ACH5 1-127, W40T;Q43R).
T4 sequence: T1 sequence with R40T, Q43R
The essentials: as §1

Experimental findings from publication PMC3315485, “Probing the Informational and Regulatory Plasticity of a Transcription Factor DNA–Binding Domain” are described below.

Where a chain is given by its changes, count along the chain named.

In the case of ATGTTCCGTTTTGCTAAAT, the binding signal in assay [1] is 0.16 Ka relative to the best site of the variant; in assay [2], 0.207 Ka relative to the best site of the variant; in assay [3], 0.254 Ka relative to the best site of the variant; in assay [4], 0.449 Ka relative to the best site of the variant.
